Measurements taken from PubChem BioAssay (NCATS).
Results filed as inconclusive are left out. The source made the active and inactive calls. Unless noted, the call rests on the fitted dose curve; in most records, active means well fitted curve in the direction sought with a large enough effect; inconclusive means small, poorly fitted or top-dose-only effect, or another doubt; inactive means no such curve, though single readings can be large; an effect the other way counts as inactive or inconclusive.

How the values were obtained:
[1] = molecular target: Calcium and integrin-binding protein 1 (Homo sapiens) (UniProt Q99828); experiment: Primary qHTS for Identification of Calcium Integrin Binding Protein 1 (CIB1) Competitor (AID 1508620);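 further: GST tagged CIB1 binding a fluorescein labelled alphaIIb integrin peptide tracer; top concentration of the series differs between compounds; on the % scale 0 is the no-effect control and ±100 the full control effect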
Procedure, shortened: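 Fluorescence polarization competition: GST-tagged CIB1 (1 uM final) preincubated with compound 15 min at room temperature, then FITC-labelled alphaIIb peptide (100 nM final) added. After 15 min at room temperature, polarization read at Ex 480/Em 540.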

[2] = molecular target: Cytochrome P450 1A2 (Homo sapiens) (UniProt P05177); experiment: p450-cyp1a2 (AID 410; calls by dose curve; further: potency means the concentration at half of the fitted maximal effect)
Procedure, shortened: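 Inhibition was calculated relative to 57 uM furafylline (full inhibition). The reaction used human CYP1A2 at 20nM with Luciferin-ME at its Km, 100uM, driven by an NADPH-regenerating system for 60 min at room temperature.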

[3] = NFAT Signaling Pathway (AID 444; active means well fitted curve in either direction with a large enough effect, not every such curve was filed as active;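 further: carbachol stimulus at about its EC50 of 1 µM final; on the % scale 0 is the no-effect control and ±100 the full control effect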); settings: Jurkat NFAT-bla M1, carbachol, beta-lactamase ratio, 5 h; at 7.69 µM (top of the series) unless noted
Procedure, shortened: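 Jurkat cells with NFAT-driven β-lactamase reporter and co-expressed M1 receptor, stimulated with carbachol (final 1 uM, ~EC50), compound titration, 5 h at 37 °C. CCF4 loaded 1 h at RT; 460/530 nm ratio gave %activity and AC50.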

[4] = Stat Signaling Pathway (AID 446; active means well fitted curve in either direction with a large enough effect, not every such curve was filed as active;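 further: ME-180 cervical cancer cells given 40 pM IL-6 alongside compound; SIE-controlled beta-lactamase reporter measured as 460/530 nm FRET emission ratio; on the % scale 0 is the no-effect control and ±100 the full control effect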); settings: ME-180 (cervical carcinoma) SIE beta-lactamase reporter, IL-6 stimulated, 5 h; at 7.69 µM (top of the series) unless noted
Procedure, shortened: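 IL-6/STAT signaling read in ME-180 cells via an SIE beta-lactamase reporter. Stimulus was 40 pM IL-6 (its AC50) for 5 hrs, so both activation and inhibition register.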

[5] = molecular target: Glucocorticoid receptor (Homo sapiens) (UniProt P04150); experiment: GR-EFC Redistribution (AID 451; calls by dose curve; further: potency means the concentration at half of the fitted maximal effect); settings: CHO-K1 GR-EFC translocation, beta-gal luminescence, 2 h
Procedure, shortened: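 CHO-K1 cells expressing nuclear EA and GR-ED fragments of b-gal; compounds titrated up to 46 uM final, 2 h at 37 C. GR nuclear translocation read as complemented b-gal luminescence after 1 h RT detection.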

[6] = molecular target: Mitogen-activated protein kinase 10 (Mus musculus) (UniProt Q61831); experiment: JNK3 AlphaScreen Assay (AID 530; active means well fitted curve in either direction with a large enough effect, not every such curve was filed as active;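 further: kinase came from lysate of stimulated human HepG2 cells; signal reports phosphorylation of biotinylated GST-cJun 1-79 at Ser73 with 10 µM ATP; on the % scale 0 is the no-effect control and ±100 the full control effect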)
Procedure, shortened: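 qHTS format: compounds tested as titrations against IL-1beta/TNF-alpha-activated HepG2 lysate JNK3 with biotin-GST-cJun substrate and 10 uM ATP at room temperature. Loss of anti-phospho-cJun AlphaScreen signal indicates inhibition.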

[7] = molecular target: 3',5'-cyclic-AMP phosphodiesterase 4B (Homo sapiens) (UniProt Q07343); experiment: qHTS Assay for Inhibitors of PDE-IV (AID 607; active means well fitted activation curve with a large enough effect in the main read-out, with a control signal flat, not every such curve was filed as active; further: % of control where 0% means no effect)
Procedure, shortened: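 Live HEK293 cells with a modified cyclic nucleotide-gated (CNG) channel report intracellular cAMP via membrane-potential dye fluorescence (ex 535/em 590 nm). Endogenous PDE-IV was targeted. Compounds were tested at up to 22.9 uM final; RO 20-1724 100 uM served as control.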

[8] = molecular target: Cytochrome P450 3A4 (Homo sapiens) (UniProt P08684); experiment: qHTS Assay for Inhibitors and Substrates of Cytochrome P450 3A4 (AID 884); further: potency means the concentration at half of the fitted maximal effect; nearly all actives have a fitted effect of over 50% in size
Procedure, shortened: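 20 nM human CYP3A4 with 25 uM Luciferin-PPXE (at KM) in 200 mM KPO4, preincubated 10 min with compound; NADPH regeneration started a 60 min RT reaction. Luciferin detected by luminescence, normalized to 57 uM ketoconazole as full inhibition.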

[9] = molecular target: Cytochrome P450 3A4 (Homo sapiens) (UniProt P08684); experiment: qHTS Assay for Activators of Cytochrome P450 3A4 (AID 885); further: nearly all actives have a fitted effect of over 65% in size
Procedure, shortened: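 Quantitative HTS format: compounds preincubated with 20nM human CYP3A4 and Luciferin-PPXE substrate at KM, reaction started by NADPH regeneration, stopped after 60 min, luciferase luminescence read 20 min later.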

[10] = molecular target: Cytochrome P450 2C19 (Homo sapiens) (UniProt P33261); experiment: qHTS Assay for Inhibitors and Substrates of Cytochrome P450 2C19 (AID 899); further: potency means the concentration at half of the fitted maximal effect; nearly all actives have a fitted effect of over 60% in size
Procedure, shortened: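 Signal comes from luciferase acting on luciferin released by CYP2C19-mediated hydroxylation of Luciferin-H EGE, 10uM (KM). Assay mix: 5nM enzyme, 50mM KPO4; 60 min at 37C with NADPH regeneration. Data normalized against 57uM ketoconazole.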

[11] = molecular target: Dual specificity protein kinase CLK4 (Homo sapiens) (UniProt Q9HAZ1); experiment: qHTS Assay for Inhibitors of CDC-like Kinase 4 (Kinase-Glo Assay) (AID 1770); further: potency means the concentration at half of the fitted maximal effect; nearly all actives have a fitted effect of over 65% in size
Procedure, shortened: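 Luminescent ATP-depletion read-out (Kinase-Glo) after 4.5 h room-temperature reaction of Clk4 (25 nM final) with RS peptide (100 uM) and ATP (1 uM), pH 7.5 Tris buffer with MgCl2 and DTT.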

[12] = molecular target: Dual specificity protein kinase CLK4 (Homo sapiens) (UniProt Q9HAZ1); experiment: qHTS Assay for Inhibitors of CDC-like Kinase 4 (ADP-Glo Assay) (AID 1771); further: potency means the concentration at half of the fitted maximal effect; nearly all actives have a fitted effect of over 70% in size
Procedure, shortened: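 Kinase reaction: Clk4 at 25 nM, RS repeat peptide substrate at 100 uM, ATP at 1 uM, 1 hr, room temperature. Product ADP detected as luciferase signal via ADP-Glo.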

[13] = molecular target: Dual specificity protein kinase CLK4 (Homo sapiens) (UniProt Q9HAZ1); experiment: qHTS Assay for Inhibitors of CDC-like Kinase 4 (ADP-FP Assay) (AID 1795); further: potency means the concentration at half of the fitted maximal effect; nearly all actives have a fitted effect of over 60% in size
Procedure, shortened: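 Kinase activity was measured as ADP production using Transcreener orange tracer (4 nM) and ADP antibody (1 ug/mL) fluorescence polarization, with ADP calculated from a calibration curve. The 1 h reaction contained 6.25 nM Clk4, 1 uM ATP and 100 uM RS peptide at pH 7.5 with Mg2+.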

[14] = molecular target: Ubiquitin carboxyl-terminal hydrolase 1 (Homo sapiens) (UniProt O94782); experiment: Inhibitors of USP1/UAF1: Pilot qHTS (AID 504865);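 further: rhodamine fluorescence freed from ubiquitin-rhodamine substrate followed over time; top concentration of the series differs between compounds; on the % scale 0 is the no-effect control and ±100 the full control effect; nearly all actives have a fitted effect of over 35% in size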
Procedure, shortened: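 Deubiquitinase activity followed as kinetic rhodamine fluorescence release from 150 nM Ub-Rho. 1 nM USP1/UAF1 with compound, after 15 min room-temperature preincubation, in HEPES pH 7.8 buffer containing TCEP, EDTA, BSA and Tween-20.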

[15] = Primary qHTS for small molecule stabilizers of the endoplasmic reticulum resident proteome: Secreted ER Calcium Modulated Protein (SERCaMP) assay (AID 1508630); further: on the % scale 0 is the no-effect control and ±100 the full control effect
Procedure, shortened: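 GLuc-SERCaMP-expressing SH-SY5Y cells, pretreated 16 h with compound, are challenged with thapsigargin to empty ER calcium stores; after 4 h, coelenterazine is added directly to the medium and luminescence is imaged.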

[16] = molecular target: Glucocorticoid receptor (Homo sapiens) (UniProt P04150); experiment: GR-GFP Redistribution (AID 450;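 active means compounds whose dose series gives a full or clear partial fitted curve of increased nuclear translocation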; further: potency means the concentration at half of the fitted maximal effect); settings: U2OS GR-GFP nuclear translocation, laser cytometry, 2 h
[17] = Confirmation and Secondary Assay for Modulators of Hemoglobin Beta Chain Splicing at IVS2 654 locus (AID 910);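 further: HeLa cells stably carrying EGFP split by mutant beta-globin IVS2-654 intron; % of control where 0% means no effect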
Procedure, shortened: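 HeLa cells stably expressing EGFP interrupted by β-globin IVS2-654 intron, seeded overnight in Opti-MEM/2% FCS, then treated 2 days at 37 °C. Restored splicing read as total peak GFP intensity per well by laser scanning cytometry (488 nm excitation, 500–520 nm emission); 500 nM antisense PNA as control.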

[18] = Confirmation and Secondary Assay for Modulators of Hemoglobin Beta Chain Splicing at IVS2 705 locus (AID 930);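 further: HeLa cells stably expressing the EGFP-705 splicing reporter; GFP fluorescence per well restored by corrected splicing of the IVS2-705 intron in EGFP; % of control where 0% means no effect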
Procedure, shortened: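 Fluorescence gain (488 nm laser, 500-520 nm PMT) reflects restored correct splicing of a mutant IVS2-705 intron inside EGFP in stably transfected HeLa cells after 2-day compound treatment.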

[19] = qHTS Assay for Lipid Storage Modulators (AID 1519; calls by dose curve); settings: Drosophila S3 cells, BODIPY lipid droplet/cell ratio, laser cytometry, cells loaded with oleic acid
Procedure, shortened: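 Cells seeded at 5,000 per well were treated with compounds over a concentration series and loaded with oleic acid (400 uM, as added). Lipid droplet fluorescence (488 nm excitation, 500-530 nm channel) was read by laser-scanning cytometry and normalized to 20 uM Triacsin C.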

[20] = Confirmatory qHTS for small molecule stabilizers of the endoplasmic reticulum resident proteome: Secreted ER Calcium Modulated Protein (SERCaMP) assay (AID 1508628); further: potency means the concentration at half of the fitted maximal effect; nearly all actives have a fitted effect of over 40% in size
Procedure, shortened: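 We seeded SH-SY5Y-GLuc-SERCaMP cells, added compounds (three concentrations in the primary run, eleven up to 76.6 uM in confirmation), incubated 16 h, depleted ER calcium with thapsigargin, and read luciferase 4 h later.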

[21] = NCATS anti-infectives library activity on HEK293 viability as a counter-qHTS vs the C. elegans viability qHTS (AID 1745854)
Procedure, shortened: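 Cytotoxicity in human HEK293 cells is measured by ATP-dependent CellTiter-Glo luminescence following a 24 hr incubation with titrated library compounds at 37C. Top final concentration is 41.7 uM.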

Chain of Cytochrome P450 3A4 (Homo sapiens) (P08684 whole entry, looked up): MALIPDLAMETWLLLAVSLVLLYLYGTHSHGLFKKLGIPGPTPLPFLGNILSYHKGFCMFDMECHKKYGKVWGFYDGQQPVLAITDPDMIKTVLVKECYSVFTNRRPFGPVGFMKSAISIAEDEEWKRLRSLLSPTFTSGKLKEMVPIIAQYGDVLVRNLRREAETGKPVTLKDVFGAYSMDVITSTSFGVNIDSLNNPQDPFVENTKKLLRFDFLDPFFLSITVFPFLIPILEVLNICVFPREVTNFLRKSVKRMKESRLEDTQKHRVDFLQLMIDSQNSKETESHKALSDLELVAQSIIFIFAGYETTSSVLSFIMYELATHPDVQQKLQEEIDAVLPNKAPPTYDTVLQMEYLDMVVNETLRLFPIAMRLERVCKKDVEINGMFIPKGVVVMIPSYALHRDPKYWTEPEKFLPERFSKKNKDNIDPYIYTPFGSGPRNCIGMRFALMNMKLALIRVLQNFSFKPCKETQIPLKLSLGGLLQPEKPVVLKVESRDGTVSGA
Chain of Calcium and integrin-binding protein 1 (Homo sapiens) (Q99828 whole entry, looked up): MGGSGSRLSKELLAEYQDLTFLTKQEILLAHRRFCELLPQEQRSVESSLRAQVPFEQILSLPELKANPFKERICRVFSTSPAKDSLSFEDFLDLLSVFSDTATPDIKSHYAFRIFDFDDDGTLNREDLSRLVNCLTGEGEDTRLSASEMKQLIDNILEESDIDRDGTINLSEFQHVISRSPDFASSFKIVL
Chain of Glucocorticoid receptor (Homo sapiens) (P04150 whole entry, looked up, the tested form may be a part): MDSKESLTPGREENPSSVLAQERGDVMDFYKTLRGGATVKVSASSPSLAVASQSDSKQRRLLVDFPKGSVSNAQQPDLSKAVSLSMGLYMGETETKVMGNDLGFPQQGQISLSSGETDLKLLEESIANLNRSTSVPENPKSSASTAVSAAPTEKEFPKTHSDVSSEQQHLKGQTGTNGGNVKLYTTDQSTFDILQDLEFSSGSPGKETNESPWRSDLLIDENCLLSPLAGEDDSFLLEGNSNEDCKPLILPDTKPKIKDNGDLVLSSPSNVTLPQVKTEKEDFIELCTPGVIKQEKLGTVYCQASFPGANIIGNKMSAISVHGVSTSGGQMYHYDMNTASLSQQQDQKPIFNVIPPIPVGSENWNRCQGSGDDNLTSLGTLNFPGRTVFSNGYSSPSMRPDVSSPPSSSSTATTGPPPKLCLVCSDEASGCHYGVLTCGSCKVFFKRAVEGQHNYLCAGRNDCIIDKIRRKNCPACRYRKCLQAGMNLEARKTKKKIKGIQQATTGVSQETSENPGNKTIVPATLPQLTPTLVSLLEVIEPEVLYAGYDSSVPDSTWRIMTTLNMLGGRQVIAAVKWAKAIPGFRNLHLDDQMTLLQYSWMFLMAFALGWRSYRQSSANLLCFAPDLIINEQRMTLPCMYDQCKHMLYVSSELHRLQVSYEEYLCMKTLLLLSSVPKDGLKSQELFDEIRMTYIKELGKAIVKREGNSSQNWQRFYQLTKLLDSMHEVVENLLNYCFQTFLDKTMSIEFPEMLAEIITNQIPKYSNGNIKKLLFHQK
Chain of Dual specificity protein kinase CLK4 (Homo sapiens) (Q9HAZ1 whole entry, looked up): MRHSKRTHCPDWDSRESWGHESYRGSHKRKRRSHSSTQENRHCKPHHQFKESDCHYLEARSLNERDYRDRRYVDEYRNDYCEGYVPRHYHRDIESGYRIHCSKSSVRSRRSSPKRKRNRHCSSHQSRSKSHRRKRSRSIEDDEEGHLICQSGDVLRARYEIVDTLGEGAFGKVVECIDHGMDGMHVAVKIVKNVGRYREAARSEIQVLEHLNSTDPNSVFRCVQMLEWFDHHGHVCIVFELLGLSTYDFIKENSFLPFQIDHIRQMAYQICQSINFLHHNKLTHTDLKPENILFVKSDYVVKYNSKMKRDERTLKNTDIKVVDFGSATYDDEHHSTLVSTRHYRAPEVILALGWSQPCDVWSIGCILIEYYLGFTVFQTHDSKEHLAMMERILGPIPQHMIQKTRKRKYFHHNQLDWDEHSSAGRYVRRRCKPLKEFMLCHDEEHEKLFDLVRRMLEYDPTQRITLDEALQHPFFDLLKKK
Chain of Cytochrome P450 1A2 (Homo sapiens) (P05177 whole entry, looked up): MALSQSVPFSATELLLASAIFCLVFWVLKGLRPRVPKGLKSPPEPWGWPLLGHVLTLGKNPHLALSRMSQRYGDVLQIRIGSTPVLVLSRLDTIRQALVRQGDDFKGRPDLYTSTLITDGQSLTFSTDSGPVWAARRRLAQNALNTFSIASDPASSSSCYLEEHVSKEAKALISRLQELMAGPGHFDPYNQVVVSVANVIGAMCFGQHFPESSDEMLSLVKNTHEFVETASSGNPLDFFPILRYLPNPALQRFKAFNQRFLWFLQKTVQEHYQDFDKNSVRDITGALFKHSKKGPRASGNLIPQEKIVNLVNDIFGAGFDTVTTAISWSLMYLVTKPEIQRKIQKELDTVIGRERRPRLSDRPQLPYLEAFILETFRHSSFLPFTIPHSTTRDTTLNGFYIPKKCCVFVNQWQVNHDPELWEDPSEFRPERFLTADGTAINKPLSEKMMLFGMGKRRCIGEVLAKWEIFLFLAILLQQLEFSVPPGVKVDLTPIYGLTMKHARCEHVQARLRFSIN
Chain of 3',5'-cyclic-AMP phosphodiesterase 4B (Homo sapiens) (Q07343 whole entry, looked up): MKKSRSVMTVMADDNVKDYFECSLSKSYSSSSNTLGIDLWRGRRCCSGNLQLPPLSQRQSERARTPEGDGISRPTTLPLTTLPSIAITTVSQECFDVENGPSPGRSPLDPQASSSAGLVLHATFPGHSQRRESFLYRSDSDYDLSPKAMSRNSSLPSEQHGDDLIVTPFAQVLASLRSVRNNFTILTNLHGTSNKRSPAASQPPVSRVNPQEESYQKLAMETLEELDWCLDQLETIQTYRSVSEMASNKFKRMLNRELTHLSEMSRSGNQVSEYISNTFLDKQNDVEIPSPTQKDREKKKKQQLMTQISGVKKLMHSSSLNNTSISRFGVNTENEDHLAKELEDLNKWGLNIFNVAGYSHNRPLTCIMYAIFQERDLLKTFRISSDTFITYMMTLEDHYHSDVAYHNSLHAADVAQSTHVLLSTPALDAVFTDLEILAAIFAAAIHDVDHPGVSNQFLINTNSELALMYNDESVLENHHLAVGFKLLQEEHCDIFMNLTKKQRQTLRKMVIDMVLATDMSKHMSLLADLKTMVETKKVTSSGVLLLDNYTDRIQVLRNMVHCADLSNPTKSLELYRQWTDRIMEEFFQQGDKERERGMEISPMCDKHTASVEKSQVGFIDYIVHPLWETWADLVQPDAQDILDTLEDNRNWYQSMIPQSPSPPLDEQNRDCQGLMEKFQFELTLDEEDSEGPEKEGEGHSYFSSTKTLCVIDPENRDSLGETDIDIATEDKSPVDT
Chain of Ubiquitin carboxyl-terminal hydrolase 1 (Homo sapiens) (O94782 whole entry, looked up): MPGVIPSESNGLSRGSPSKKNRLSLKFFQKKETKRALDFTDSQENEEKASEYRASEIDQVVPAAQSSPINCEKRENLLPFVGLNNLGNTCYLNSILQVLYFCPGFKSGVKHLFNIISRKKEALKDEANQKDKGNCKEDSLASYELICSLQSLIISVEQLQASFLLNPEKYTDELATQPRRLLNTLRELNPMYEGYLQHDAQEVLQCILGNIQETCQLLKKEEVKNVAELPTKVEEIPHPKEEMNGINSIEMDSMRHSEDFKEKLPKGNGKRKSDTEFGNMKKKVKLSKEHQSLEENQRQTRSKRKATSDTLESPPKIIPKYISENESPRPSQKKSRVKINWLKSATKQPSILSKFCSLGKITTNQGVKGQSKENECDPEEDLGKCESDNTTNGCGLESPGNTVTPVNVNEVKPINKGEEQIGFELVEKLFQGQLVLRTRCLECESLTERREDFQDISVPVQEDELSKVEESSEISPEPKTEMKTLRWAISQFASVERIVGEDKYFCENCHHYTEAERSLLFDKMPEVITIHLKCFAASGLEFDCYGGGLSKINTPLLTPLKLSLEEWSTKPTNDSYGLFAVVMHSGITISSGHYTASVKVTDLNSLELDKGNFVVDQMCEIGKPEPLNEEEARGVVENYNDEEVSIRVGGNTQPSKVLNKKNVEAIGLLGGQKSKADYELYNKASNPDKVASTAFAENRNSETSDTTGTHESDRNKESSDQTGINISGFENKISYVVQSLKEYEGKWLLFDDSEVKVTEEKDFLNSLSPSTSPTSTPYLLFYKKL
Chain of Cytochrome P450 2C19 (Homo sapiens) (P33261 whole entry, looked up): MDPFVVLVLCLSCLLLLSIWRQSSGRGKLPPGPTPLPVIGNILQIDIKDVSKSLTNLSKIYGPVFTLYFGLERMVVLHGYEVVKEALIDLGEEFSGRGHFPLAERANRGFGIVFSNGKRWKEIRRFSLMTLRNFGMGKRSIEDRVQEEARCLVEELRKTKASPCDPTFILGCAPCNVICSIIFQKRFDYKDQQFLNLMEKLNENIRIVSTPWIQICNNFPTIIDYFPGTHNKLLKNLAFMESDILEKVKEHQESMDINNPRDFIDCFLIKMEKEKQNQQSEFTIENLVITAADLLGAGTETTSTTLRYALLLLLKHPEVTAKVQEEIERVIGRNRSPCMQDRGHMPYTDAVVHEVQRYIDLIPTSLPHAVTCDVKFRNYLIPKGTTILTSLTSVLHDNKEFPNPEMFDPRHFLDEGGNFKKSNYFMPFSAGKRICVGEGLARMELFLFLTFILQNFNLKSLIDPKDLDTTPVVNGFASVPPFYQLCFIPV

Cc1cc2c(s1)c1c(C)nn(Cc3ccc(F)cc3)c(=O)c1n2C
inactive: Potency [1]

c1cncc(CNc2ncnc3ccc(-c4ccoc4)cc23)c1
active: Potency [2] 0.316 µM | Potency [8] 1.58 µM | Potency [10] 0.0251 µM | Potency [11] 2.82 µM | Potency [12] 1.58 µM | Potency [13] 0.794 µM
inactive: activity change, negative = inhibition [3] 2.59% | activity, negative = inhibition [4] -13.4% | Potency [5] > 46 µM | outcome [6] | Potency [7] | Potency [9] | Potency [14] | Potency [1] | Potency [15]

COc1cccc(-c2ccc3ncnc(NCc4cccs4)c3c2)c1
-23.5%: max response ([19]; measured here: lipid channel max response)
inactive: activity change, negative = inhibition [3] 23.9% | activity, negative = inhibition [4] -19.5% | Potency [16] > 46 µM | Potency [5] > 46 µM | outcome [6] | Potency [9] | outcome [17] | outcome [18] | activity change, negative = inhibition ([19]; at 57.5 µM (top of the series)) -9.22% | Potency [1] | Potency [15]
active: Potency [2] 0.501 µM
-18.2%: max response ([19]; measured here: cell count channel max response)

Cc1cnc(NC(=O)c2cc(S(=O)(=O)N(C)C)ccc2N2CCCC2)s1
active: Potency [20] 8.91 µM
inactive: Potency [1] | Potency [21]
